Laboratory results as given in PubChem BioAssay AID1694 (National Center for Advancing Translational Sciences (NCATS), 2009).
Records with an inconclusive call do not appear. Entries that show only a call come without a potency. Activity calls are given as the source filed them. Calls follow the shape of the dose curve; as a rule, active = well fitted curve in the direction sought with a large enough effect; inconclusive = small, poorly fitted or top-dose-only effect, or another doubt; inactive = no such curve, though single readings can be large or run the other way.

Experiment: Confirmation Concentration-Response Assay for Inhibitors of Tau Fibril Formation, Total Fluorescence Counterscreen for Fluorescence Polarization
Conditions: Alexa594-tau K18 total fluorescence counterscreen, interference, tau K18 with P301L mutation; series mostly up to 100 µM
Excerpt: NIH Molecular Libraries Probe Production Network [MLPCN] NIH Chemical Genomics Center [NCGC] MLPCN Grant: X01 MH083262-01 Assay Provider: Carlo Ballatore, University of Pennsylvania NCGC Assay Overview: The microtubule-associated protein tau is an abundant protein in the axons of neurons that stabilizes microtubules. With its ability to modulate microtubule dynamics, tau contributes directly or indirectly, to key structural and regulatory cellular functions. Particularly important is the influence tau exerts on axonal transport, which allows signaling molecules, trophic factors and other essential cellular constituents to travel along the axons. Under pathological conditions, tau becomes sequestered into insoluble aggregates called neurofibrillary tangles. This phenomenon is believed to have pathological consequences by promoting axonal transport deficits that ultimately lead to synaptic dysfunction and neuronal loss. To identify inhibitors of tau aggregation, a heparin-induced tau fibril formation assay was used that employed a recombinantly expressed fragment of tau, K18 (Q242-E372), bearing a P301L mutation (Gustke et al. 1994; Hong et al. 1998). […] Total fluorescence (555 nm excitation and 632 nm emission) was measured to identify fluorescent or absorbent compounds at this wavelength. Such compounds may be artifacts that interfere with the Alexa 594 Tau fluorescence polarization assay. Gustke, N., B. Trinczek, et al. (1994). "Domains of tau protein and interactions with microtubules." Biochemistry 33(32): 9511-22. Hong, M., V. Zhukareva, et al. (1998). "Mutation-specific functional impairments in distinct tau isoforms of hereditary FTDP-17." Science 282(5395): 1914-7. Li, W. and V. M. Lee (2006). "Characterization of two VQIXXK motifs for tau fibrillization in vitro." Biochemistry 45(51): 15692-701. von Bergen, M., S. Barghorn, et al. (2001). "Mutations of tau protein in frontotemporal dementia promote aggregation of paired helical filaments by enhancing local beta-structure." J Biol Chem 276(51): 48165-74.
For screening, 2 uL/well human K18 P301L (15 uM unlabeled and 0.24 uM Alexa 594-labeled tau final concentrations) in reagent buffer (100 mM sodium acetate pH 7) was dispensed into black solid 1536-well plates (Grenier) using a solenoid-based dispenser. Following transfer of 23 nL compound or DMSO vehicle by a pin tool, 2 uL/well heparin (20 uM final concentration) in reagent buffer was added and the plate centrifuged 15 s at 1000 RPM. Plates were incubated 6 hr at 37 C and then 1 uL/well ThT (30 uM final concentration) was added. After a 1 hr ambient incubation, the plates were read by an Envision (Perkin Elmer) to monitor Alexa 594 FP (555 nm excitation and 632 nm emission). Keywords: NIH Roadmap, MLPCN, MLI, MLSMR, NCGC, qHTS, tau, tauopathies, Alzheimer's disease, fibril, neurodegeneration, aggregation

Row | Compound | Potency
1 | Cc1cc2c(N)cccc2nn1 | inactive
2 | COC(=O)c1ccccc1NC(=O)CSc1nc2sc3c(c2c(=O)[nH]1)CCCC3 | inactive
3 | Cc1ccc(C(=O)Nc2nc(=O)n(C(=O)CC(C)C)s2)cc1 | inactive
4 | COC(=O)C1CCc2sc(NC(=O)Cc3ccccc3)c(C(=O)Nc3ccc(Cl)cc3)c21 (stereo not given) | inactive
5 | O=C(Cc1ccccc1)Nc1sc2c(c1C(=O)Nc1cccc(Cl)c1)CCCC2 | inactive
6 | O=C(O)CC1S/C(=N/N=C/c2ccc(-c3ccc(Cl)cc3[N+](=O)[O-])o2)NC1=O (stereo not given) | inactive
7 | CCOC(=O)c1nn(-c2ccc(C)c(C)c2)c(=O)c2c(N)scc12 | inactive
8 | Cc1ccc(NCc2cc3cc4c(cc3n(CC(=O)Nc3ccc(C)cc3)c2=O)OCCO4)cc1 | inactive
9 | COc1ncc(-c2ccccc2)cc1N | inactive
10 | COc1ccc2[nH]c(=O)c(CNc3cccc(C)c3)cc2c1 | inactive
11 | CCOC(=O)c1nn(-c2ccccc2)c(=O)c2c(N)scc12 | inactive
12 | O=C(NCCCO)Nc1ccc2nc(-c3ccco3)c(-c3ccco3)nc2c1 | 3.16 µM [quencher] (active)
13 | CCOC(=O)c1nn(-c2ccccc2F)c(=O)c2c(N)scc12 | inactive
14 | COc1ccc(CNC(=O)Cn2nc(C)n3cccc3c2=O)cc1 | inactive
15 | Cn1sc(NC(=O)c2ccccc2)nc1=O | inactive
16 | CCn1c(CSc2nccn2C)nc2cc(C(=O)O)ccc21 | inactive
17 | O=C(CSc1nc2scc(-c3ccco3)c2c(=O)n1-c1ccccc1)N1CCOCC1 | inactive
18 | COc1ccc2c(c1)c(CC(=O)Nc1ccc(C(C)=O)cc1)c(C)n2C(=O)c1ccc(Cl)cc1 | inactive
19 | Cc1cccc(NC(=O)c2c(NC(=O)c3ccccc3)sc3c2CCCC3)c1 | inactive
20 | CC1CCc2c(sc(NC(=O)Cc3ccccc3)c2C(=O)Nc2ccc(Cl)cc2)C1 (stereo not given) | inactive

Row | Compound | Potency
21 | O=C(Nc1nnc(S(=O)(=O)Nc2ccccc2)s1)C1CCCCC1 | inactive
22 | Cc1ccc(C(=O)Nc2nc(=O)n(C(=O)C3CC3)s2)cc1 | inactive
23 | CCN(CC)C(=O)c1nn(-c2ccc(OC)cc2)c(=O)c2c(N)scc12 | inactive
24 | CCOC(=O)c1c(N)sc2c1CN(C)CC2 | inactive
25 | COC(=O)c1c(NC(=O)C(C)(C)C)sc2c1C(C(=O)OC)CC2 (stereo not given) | inactive
26 | Cc1ccc(S(=O)(=O)N(C)c2nc3ccccc3[nH]c2=S)cc1 | inactive
27 | Nc1scc2c(CO)nn(-c3ccccc3)c(=O)c12 | inactive
28 | O=C(O)CC1S/C(=N/N=C/c2ccc(-c3ccccc3[N+](=O)[O-])o2)NC1=O (stereo not given) | inactive
29 | COc1ccc(OC)c(NC(=O)c2c(NCc3cccs3)sc3c2CCCC3)c1 | inactive
30 | NC[C@@H](O)c1ccc(O)c(O)c1 | inactive
31 | Nc1nc2cc(S(=O)(=O)NC3=NCCCCC3)ccc2s1 | inactive
32 | Cc1ccc(C2=NNC(=Nc3ccc(F)cc3)SC2)cc1 | inactive
33 | O=C(Nc1cccc(-c2nc3ccccc3o2)c1)c1cc([N+](=O)[O-])ccc1N1CCOCC1 | inactive
34 | CCOC(=O)N1CCN(C(=O)CN2C(=O)/C(=C\c3cccc(OC)c3)SC2=S)CC1 | inactive
35 | COc1ccc(NC(=O)c2c(NC(=O)Cc3ccccc3)sc3c2CCCC3)cc1 | inactive
36 | CC(C)C(C)NC(=O)CSc1nc2scc(-c3ccco3)c2c(=O)n1-c1ccccc1 (stereo not given) | inactive
37 | COc1ccc2oc(-c3ccc(NC(=O)c4ccc(N5CCOCC5)c([N+](=O)[O-])c4)cc3)nc2c1 | inactive
38 | O=C(Cc1ccccc1)Nc1sc2c(c1C(=O)Nc1ccc(Cl)cc1)CCOC2 | inactive
39 | O=C(Nc1ccccc1)Nc1ccccc1 | inactive
40 | CN(C(=S)Nc1cccnc1)c1ccc(O)cc1 | inactive
